The whole screen tested about 53,000 sequences, of which about 3,700 (7%) were called active. The full list was thinned out, with actives kept by preference. Unmarked numbers belong to inactive results.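 The calls were made as follows: active = gene knockdowns whose robust z-score for IL-1 alpha signal is at least 2 or at most -2, so actives lie on both sides; inactive = the rest.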

This note sets out measurements from PubChem BioAssay AID1508600 (Functional Genomics Laboratory (NCATS/FGL), 2020).

The nature of the experiment: Components of the Cytosolic LPS Sensing Pathway: Gene Identification via Genome-wide siRNA Screen.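 Also: robust z of the log signal after scaling to non-targeting control siRNA wells of the plate.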 Conditions: RAW264.7 macrophages, IL-1a HTRF, actives lie on both sides, screened at 100 nM (by protocol), cells primed 5 h with Pam3CSK4 first. The essentials: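 RAW264.7; siRNA 100 nM final, RNAiMAX, 48h 37 degrees C; Pam3CSK4 5 h; LipidA + TransIT-TKO 24 h; IL-1a HTRF; CellTiter-Glo viability; robust z vs negative-control median.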
Background: In TR-FRET formats the signal depends on donor and acceptor labels being close together.
As to GUCUGUCAUUUGUGGAAAUTT against Olfr1495, the z-score is -2.17 (active).

With GGAAGUGCUACUUUCUGGGTT against Tmem178, the z-score was 1.74.

GGAACACUGUGAGAACAAGTT against Peak1: the z-score was 0.124.

Consider AUUGCAUUGUAUUCACUUGTT against Psg22, for which the z-score is 0.777.

On to GGAUAAAGCCACAUUUGGUTT against Apoh, for which the z-score is -0.483.

As to GGCUGAGAACAUCAAAAAATT against Folh1, the z-score is 0.816.

Regarding CGUACUCCAACAACACUUUTT against Pdzd8, the z-score is -0.503.

Consider GGCAAGCACAAUGAUCAUUTT against Trappc11, for which the z-score was -2.36 (active).

As for GAGUAGGAAUUAGAAUGAUTT against Tmem47, the z-score was -0.00808.

As to CGGCAAUGUGACUAACAUCTT against Nrros, the z-score is 0.76.

With CCAGACACGCAUUGCGAAATT against H2-M2, the z-score is 0.357.

Turning to CCUUAGCUGUCCUUGUGGUTT against Defb28, the z-score was -1.36.

On to GACUUACUUGCAUCACUGATT against Vmn1r4, for which the z-score is -0.732.

As to GGCUUUAGGUAGUAGUCUCTT against Kansl2, the z-score was -2.9 (active).

For the sequence “GCUUACAUCCAAGCCGUCUTT against Prss41”, the z-score is 0.283.

In the case of GCCAAUUAAUGAUUGCUUUTT against Zfp322a, the z-score was 0.945.

In the case of GACCCAGGCUCUGCUCUUUTT against Olfr1413, the z-score was 0.413.

Regarding GCUAGAUGUAGAUAGAUAATT against Plekhm3, the z-score is -0.569.

On to GCUCCUACUGUCCAGCAAUTT against Dusp18, for which the z-score is -0.642.

As to CCAGUGUAGAGCACAAAUCTT against Ahr, the z-score is 2.51 (active).

Consider CCUAAGCUUAGAUCAACAUTT against Dhx36, for which the z-score is -0.735.

For GGAGUGUGAGGUCCUCUCUTT against Sdsl, the z-score is 1.85.

Regarding GCCGAUGAUGAGAAACGACTT against Cd2, the z-score is -0.279.

As for GCUCGGUUAAGAGCCCAUGTT against Pabpn1l, the z-score is -2.11 (active).

Turning to GGAUGAGGUGAACUGAGGGTT against Tmem150b, the z-score was 0.777.

In the case of GGAUGAACCAAGCUACUGCTT against Gba2, the z-score was -0.541.

Regarding GCUUGUAUGAGAUUACCUATT against Ttc1, the z-score is 1.19.

Regarding GGCAUAUACACAAUUGAUATT against Arsk, the z-score is -1.27.

Regarding GGCAGAUGAUCCCGGGAUUTT against Clvs1, the z-score was 0.545.

Take CCAUCACUACACGAAAUUGTT against Fgf12: the z-score was 0.176.

In the case of GCCGUGAUCGACUUGAAUATT against U2af1, the z-score was 0.763.

Consider CCACGGGAGACAAGAUUCUTT against Hmbs, for which the z-score was 3.18 (active).

Take GCCACUAUUGAAGCUUGCCTT against Olfr1209: the z-score is 1.32.

Turning to GCCGUCACAAGAACUGAACTT against Apon, the z-score is -0.24.

Turning to GCCCGUCGGAUAUAAGAUUTT against Cd247, the z-score is -0.351.

GGCAAAGAAGGAGAAAGUATT against Cd209c: the z-score was -2.06 (active).

As to “CCGUUAGAGCUGUUAUUUUTT against Olfr556”, the z-score is 0.959.

As for UACUAGCAGAUUAACCACCTT against H2bc4, the z-score is -0.192.

Consider GGGAUCAAUGGCUACCUGUTT against Slc7a10, for which the z-score is -0.0112.

In the case of GGGAAUAUUCAGUUGACAATT against Iigp1, the z-score is -1.14.

On to GGGAUCAUAAAGAUAACUUTT against Fasn, for which the z-score is 2.2 (active).

For CCUUUAAAGUAAGCAUGUGTT against Slc27a4, the z-score was 0.112.

As to GGUAGAGAAUUGAAACCUATT against Klhdc10, the z-score was -0.776.

As to GCGAAAUCAACAGUCAAUUTT against Ep300, the z-score was 0.458.

In the case of GGCUUUUGAAGUAAAUACATT against Pcdhb14, the z-score was 2.65 (active).

As to GGCGCAGUAUCACAGUCUUTT against Tle1, the z-score was 1.02.

Turning to GGGUCACAGAGGUUACCCATT against Col2a1, the z-score is 1.25.

As to GCCGCUAGCAUGGUCUAUUTT against Apoa5, the z-score is 2.51 (active).

Turning to GGCUAUCUUUUCAGCUUUATT against Sox30, the z-score was 0.212.

Turning to GGCUUUAAUGCCUGUAUUATT against Ilvbl, the z-score was -0.185.

With CGAUGAGAGUCCACUCCCATT against Cox18, the z-score was -3.19 (active).

GGACCAUGGAUAUUUAAAGTT against Mafk: the z-score is -0.297.

As to GCAAAUUAGGCUCUUAUCCTT against 4930402H24Rik, the z-score is -0.333.

Regarding CGAUUUAAAGUAGUAGUGGTT against Dusp28, the z-score was -1.13.

For the sequence GGCGGGUAGAUAUCAUGGGTT against Stn1, the z-score is 0.902.

In the case of CGAAGUUACGAGCAUCCACTT against Crhr2, the z-score is 3.81 (active).

Turning to GGUGAAUCUAUUUACCUGCTT against Fam71d, the z-score is 0.317.

In the case of GGUGUGUGCAGGACUAAAUTT against Cacng3, the z-score was 0.955.

On to GGAGGAGUAUGUUAAGGCCTT against Myh6, for which the z-score is 0.193.

As to CCUGUGAAUACUUUCACUCTT against Bok, the z-score is 0.115.

Turning to GGAGAAACUGGCAGACCUUTT against Washc3, the z-score is -0.388.

Consider CGCAGAGAAGGACUAUCUUTT against Ush1c, for which the z-score is -1.58.

Consider GGCCAUUAUUCGUGAGUUGTT against Armc10, for which the z-score was 2.11 (active).

In the case of GGCGUGAACCAAACAGACUTT against Calcrl, the z-score is -0.604.

With GCUCCUGUACAGUUCAAACTT against Mrpl17, the z-score was 0.0768.

As for GCUGUUUCAAAAGUCAUAUTT against Col11a1, the z-score is 1.96.

On to GGCUCCAGUAAUUGAUAAATT against Sycp3, for which the z-score is -0.0955.

For the sequence GCGUAGCUGUAGUGAACCATT against Erh, the z-score was 1.78.

Take GCUGCUAGCAAAAAGAACUTT against Yaf2: the z-score is 2.24 (active).

As to GGAGAACUUCAACAAUGUCTT against Tesc, the z-score is 0.46.

Turning to GGUGGAACCCAAUGACACCTT against Cers5, the z-score is 1.21.

Turning to CCUUGAUGCUCGUAGGAAGTT against Efr3a, the z-score was -1.11.

In the case of CGAUAAGAACACCUAUAUUTT against Sf3b1, the z-score was -3.26 (active).

For the sequence GCUGUUUUGAGGAGCCUUCTT against Zfp410, the z-score was -0.962.

Regarding GCUCUCUCUCUUCUUACUGTT against Olfr1160, the z-score is -2.16 (active).

As for GGCUGUCUUUGUUCCAGUATT against Tnfrsf10b, the z-score is 0.218.

Turning to CCACUUCAUGAUUGAGUGCTT against Phf8-ps, the z-score is -0.836.

Turning to GCAUCUCAAGACGAUGGAUTT against Akap8l, the z-score is 2.3 (active).

As for CCCUGUAGAAAUUCAAGCCTT against Lyrm4, the z-score was 0.38.

Take GCACCUCUCUACAUUACUGTT against Igflr1: the z-score was -0.0949.

Turning to GGAUCAAUCCACAGACGACTT against Dbr1, the z-score was 1.56.

Take GGUAGUUGUUCUAUGUUUUTT against Olfr967: the z-score is -1.07.

In the case of GGCAACAACAUACCUAAUATT against Rmdn1, the z-score was -0.756.

On to GGAGAAUAAAACUUCCAGATT against Urod, for which the z-score is -0.436.

For GGUGAUCAAUCCUCUAAUATT against Eid2, the z-score was 2.61 (active).

As for GGAGGAAGCUCAUCUAUGATT against Rpl7, the z-score was 0.964.

As to GGAACAGUCGUGGUAAAGUTT against Gnl2, the z-score is -0.767.

Take GGGUGUGAAGUCAUGGUAUTT against Trmt9b: the z-score is 0.503.

On to GCCAUUCACGACCCACUACTT against Olfr1095, for which the z-score is -0.102.

Turning to GCAGGGAUCUGCUAAGCUATT against Hey1, the z-score was -0.953.

On to CCGUACGAUGAUAAUACCATT against Clec4a3, for which the z-score was 2.29 (active).

In the case of CGGUACAGGGUAAAGGACATT against Prss41, the z-score is 0.00568.

For “GGGCUUGUAUCUACCAUGGTT against Strbp”, the z-score is 2.18 (active).

In the case of GCGAUUGAAGUCUCAGGGATT against Nrde2, the z-score was -1.03.

Turning to GGAUACAAUCCUUUUGGAUTT against Dnajb1, the z-score was 0.205.

As for GGUUUCAUGAAAGAGGAGCTT against Cbs, the z-score was -0.926.

With GGCGGAUUGAAUAAGAAGGTT against Pfn2, the z-score was -0.517.

As for GGGACUAAUGUUUUGCCUATT against Krt16, the z-score is -2.62 (active).

Take GCAAAUAUUGGCCACUCUCTT against Prpf19: the z-score is -0.523.

Take GGAUCUUGGAUAAAGUGUGTT against Gpr180: the z-score is 1.73.

On to GGAGUGUUUGAGAAAUACCTT against Pnpla7, for which the z-score is 3.32 (active).

As to GUAAGCAGCAACAGAGGCUTT against Cd70, the z-score is -0.558.

For the sequence AGUGAACAUCGAUCGCAUGTT against Gng8, the z-score is 0.937.

Turning to CGGGAUAUCAUUCUCCAUATT against Lnpep, the z-score is 0.62.

Take GCAUACCUAUUCACGUACGTT against Slc7a4: the z-score is -0.475.

Turning to GGAGGGAAUAUGCAAAUAGTT against Ftdc2, the z-score is 2.36 (active).

Turning to GAGGUCAUUAUACCAUUGGTT against Tuba3b, the z-score was 0.554.

With GCUAGAGCUCACCAAAUAATT against Fam83a, the z-score is 0.759.
